Results on 37 molecules are retold here after PubChem BioAssay (NCI).

Values joined by “and” are separate entries in the source; they are usually repeats but may differ in a detail not shown here. Identical values can stand only once. This is part of a sample that, as a whole, favours compounds with a hit. Of some 79,000 tested, about 15% had one in any assay. A number with no mark means an inactive call. Active and inactive are the calls of the source. No stated cut-off is given here; in the data, active means growth inhibition above about 70%; inactive means the rest.

Test [1] can be described thus: NCI Yeast Anticancer Drug Screen. Data for the rad50 strain (AID 155).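 Further: 0% = growth of vehicle-only cultures of the same strain.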 Conditions: S. cerevisiae rad50 strain growth inhibition; at 50.0 µM; stronger effect = higher value. The procedure, abridged: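 Yeast carrying a defined DNA repair defect were exposed to test compounds, and growth was compared with vehicle-treated controls to give percent inhibition.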
The nature of test [2]: NCI Yeast Anticancer Drug Screen. Data for the mec2-1 strain (AID 157). Conditions: S. cerevisiae mec2-1 strain, at 50.0 µM, stronger effect = higher value. The method, boiled down: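 Yeast mec2-1 mutant treated with compound. Readout: growth inhibition vs vehicle controls.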
The nature of test [3]: NCI Yeast Anticancer Drug Screen. Data for the sgs1 mgt1 strain (AID 161).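 Further: 0% = growth of cultures given vehicle only.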 Conditions: S. cerevisiae sgs1 mgt1 strain, at 50.0 µM, stronger effect = higher value. The method, boiled down: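 Inhibition of yeast growth, normalised to vehicle-treated controls, is reported for a strain bearing genetic alterations in DNA damage repair.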
The nature of test [4]: NCI Yeast Anticancer Drug Screen. Data for the cln2 rad14 strain (AID 165).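 Further: 0% = growth equal to vehicle treated cultures.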 Conditions: S. cerevisiae cln2 rad14 strain, at 50.0 µM, stronger effect = higher value. The procedure, abridged: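 cln2 rad14 yeast strain; compound exposure; growth inhibition read vs vehicle controls.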
A short description of test [5]: NCI Yeast Anticancer Drug Screen. Data for the bub3 strain (AID 167). Particulars: S. cerevisiae bub3 mutant strain, at 50.0 µM, stronger effect = higher value. The method, boiled down: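 Compounds were applied to a genetically altered yeast strain carrying a cell-cycle control defect. Growth inhibition was scored against vehicle-treated controls.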
Test [6] can be described thus: NCI Yeast Anticancer Drug Screen. Data for the mlh1 rad18 strain (AID 175). Conditions: S. cerevisiae mlh1 rad18 strain growth inhibition; at 50.0 µM; stronger effect = higher value. The procedure, abridged: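 Yeast w/ defined DNA-repair lesions; compound exposure; growth vs vehicle controls → % inhibition.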

Consider `CN(C)CCN=C(N)N[N+](=O)[O-]`, for which the growth inhibition in test [1] is 1.35%; in test [2] it was 3.75%; in test [3], -15.4%; in test [4] it was -96.4%; in test [5], 2.4%; in test [6], -38%.

As to `CC(C)(C)c1cc(O)ccc1O`, the growth inhibition is 22.5% in test [1]; -1.55% in test [2]; -29.1% in test [3]; -0.25% in test [4]; -25.7% in test [5]; 24.5% in test [6].

Turning to `c1ccc(-c2ccc[n+](CCC[n+]3cccc(-c4ccccn4)c3)c2)nc1`, the growth inhibition in test [1] was 2.9%; in test [2], 2.45%; in test [3] it was -15.2%; in test [4] it was -8.45%; in test [5] it was -5.75%; in test [6], 6.25%.

For `O=C(O)C(O)(c1ccccc1)C1CCCCC1` (configuration not stated), the growth inhibition in test [1] was 1% and 8.5%; in test [2], -19.5% and 5.45%; in test [3] it was -2.1% and -8.8%; in test [4] it was 18.6% and -7.65%; in test [5], -30.9% and 0.6%; in test [6], -1.6% and -2.85%.

As for `CC1(C)N=C(N)N=C(N)N1c1ccc(CCc2ccc(S(=O)(=O)F)cc2)cc1`, the growth inhibition in test [1] was 9.15%; in test [2], 7%; in test [3], -7.3%; in test [4], -6.2%; in test [5] it was -8.7%; in test [6], 7.65%.

Take `O=C1C2CCN(CC2)C1Cc1ccccc1` (configuration not stated): the growth inhibition in test [1] is -10.2% and -4.55%; in test [2] it was 1.95% and 2.95%; in test [3], -8.7% and 4.4%; in test [4], -4.3% and -0.15%; in test [5], -18.3% and -2.8%; in test [6], -15.4% and 2.95%.

For the molecule `Cc1cccc2c(=O)c([Se]c3coc4c(C)cccc4c3=O)coc12`, the growth inhibition in test [1] is -12.4%; in test [2], -15.2%; in test [3], -48.2%; in test [4], -5.8%; in test [5] it was -13.2%; in test [6], -30.1%.

Regarding `CN(C)c1ccc(C=Cc2ccc([N+](=O)[O-])cc2)cc1.[C-]#[O+].[C-]#[O+].[C-]#[O+].[Cr]`, the growth inhibition in test [1] was -16.1%; in test [2], -5.1%; in test [3], -11.6%; in test [4], 24.8%; in test [5], -7.35%; in test [6], -10.1%.

As for `N.N.O=P([O-])([O-])CN(CP(=O)([O-])[O-])CP(=O)([O-])[O-].[Pt+2]`, the growth inhibition is -4.25% in test [1]; -9.8% in test [2]; -11.1% in test [3]; -12.9% in test [4]; 1.15% in test [5]; -23.1% in test [6].

For the molecule `CC(C)CCN(CCC(C)C)CC(O)c1ccc(Br)cc1` (configuration not stated), the growth inhibition in test [1] was 5.1%; in test [2], -13.1%; in test [3], 6.1%; in test [4] it was -47.5%; in test [5], -15.6%; in test [6], 0.35%.

In the case of `O=NNc1cnccn1`, the growth inhibition in test [1] is -15.2% and -8.45%; in test [2] it was -23.9% and 1.5%; in test [3], -37.5% and -16.6%; in test [4], -3.8% and 4.05%; in test [5], -19% and -18.5%; in test [6], -8.25% and -21.2%.

On to `CCC[C@H]1CCCCN1`, for which the growth inhibition in test [1] is 27.1%; in test [2] it was 12.7%; in test [3], 23.4%; in test [4], 18.9%; in test [5], -13%; in test [6], 3.6%.

Regarding `O=C(O)[C@@H]1C2CCC(C[C@@H]1O)N2C(=O)c1ccccc1` (some centres not stated), the growth inhibition in test [1] was -12.8%; in test [2], -3.55%; in test [3], 2.85%; in test [4], -33.5%; in test [5] it was -15.4%; in test [6] it was -1.2%.

On to `COc1cccc(C)c1C1CC2CCCN2O1` (configuration not stated), for which the growth inhibition was 16.6% in test [1]; 5.5% in test [2]; 5.95% in test [3]; 9.4% in test [4]; 14.7% in test [5]; 5.3% in test [6].

For the molecule `CCC1CC[N-]CC1.CCC1CC[N-]CC1.[Cl][Pt+2][Cl]`, the growth inhibition in test [1] was -0.95%; in test [2], 14.8%; in test [3], 73% (active); in test [4], -42.5%; in test [5], 18.1%; in test [6], 48.8%.

As for `C[P+](C)(C)C`, the growth inhibition is 15.6% and -6.8% in test [1]; -17.2% and 7.3% in test [2]; -6.6% and 1.45% in test [3]; 1.4% and -5.8% in test [4]; 12% and -17.4% in test [5]; -26.9% and -6.85% in test [6].

As to `O=C1C(=O)c2ccccc2C(O)=C1CN(CCCl)CCCl`, the growth inhibition in test [1] was 31.6%; in test [2] it was 17.9%; in test [3] it was 27.2%; in test [4], -21.9%; in test [5] it was 30.8%; in test [6], 29.8%.

For `COP1(=S)OCC(C(C)(C)C)CO1` (configuration not stated), the growth inhibition in test [1] is 7.1%; in test [2], 1.2%; in test [3] it was -2.1%; in test [4], -14.4%; in test [5] it was 25.9%; in test [6], -3.55%.

Take `C(#CCN1CCCCCC1)CN1CCCCCC1`: the growth inhibition in test [1] was 0.55%; in test [2] it was -9.8%; in test [3], 0.05%; in test [4] it was -8.85%; in test [5], -14.1%; in test [6], -2.7%.

In the case of `COP(=O)(NC(C)=O)OC`, the growth inhibition in test [1] is 11.6%; in test [2] it was -14.7%; in test [3] it was -4.5%; in test [4], -45.8%; in test [5] it was -10.5%; in test [6] it was -1.55%.

In the case of `CCCCCCN1C(C)C1C(C)C` (configuration not stated), the growth inhibition in test [1] was 5.7%; in test [2], 12.2%; in test [3] it was 2.25%; in test [4], -3.8%; in test [5], -4.15%; in test [6], 1.6%.

`O=P(O)(O)C(O)c1ccncc1` (configuration not stated): the growth inhibition was -28% in test [1]; -14.9% in test [2]; -15.8% in test [3]; -23.1% in test [4]; -22.6% in test [5]; -21.9% in test [6].

As to `CC1(C)OC(C=O)C2CC(=O)c3c(O)cccc3C2(C)O1` (configuration not stated), the growth inhibition is 33.4% in test [1]; -1.45% in test [2]; 12.9% in test [3]; -4.15% in test [4]; 11.9% in test [5]; 0.35% in test [6].

`C=CC12CN(C)C3C4COC(CC41)C1(C(=O)Nc4ccccc41)C32` (configuration not stated): the growth inhibition in test [1] was 1.25% and -22.5%; in test [2], -3.3% and -18.6%; in test [3], -7.35%; in test [4] it was -13.5%; in test [5], -11.6%; in test [6], 29.2% and -19.2%.

As for `c1ccc2c(c1)CCNC2`, the growth inhibition in test [1] was 21.8%; in test [2] it was 13.2%; in test [3], 19%; in test [4], 5.15%; in test [5], -0.55%; in test [6] it was 24.4%.

On to `CCOP(=O)(CC(=O)c1ccccc1)OCC`, for which the growth inhibition in test [1] was 10.1%; in test [2], 1.25%; in test [3], -18.1%; in test [4] it was 0.6%; in test [5], -1.45%; in test [6] it was 20.8%.

Turning to `CCN(CCCl)c1cccc(NC(=O)c2ccc(C(=O)Nc3cccc(CN(C)C)c3)cc2)c1`, the growth inhibition in test [1] was 5.55%; in test [2], -6.3%; in test [3], 20.5%; in test [4], -1.95%; in test [5], -14.4%; in test [6] it was 26.3%.

For `Cc1nccc2c1[nH]c1ccc(Br)cc12`, the growth inhibition is 13.7% in test [1]; 11.6% in test [2]; -7.55% in test [3]; -2% in test [4]; 9.55% in test [5]; 1.25% in test [6].

Turning to `Cc1cc(N(CCCl)CCCl)ccc1C1N(Cc2ccc(N(C)C)cc2)CCN1Cc1ccc(N(C)C)cc1`, the growth inhibition in test [1] was 13.5%; in test [2], 1.55%; in test [3], 16.4%; in test [4], -3.4%; in test [5] it was 1.6%; in test [6] it was 18.6%.

Regarding `O=C(O)CC1OCC=C2CN3CCC45c6ccccc6NC4C1C2CC35` (configuration not stated), the growth inhibition is -30.8% and 9.3% in test [1]; -15.9% and -13.8% in test [2]; -31.9% in test [3]; 19.6% in test [4]; -57.6% in test [5]; -15.2% and 18.8% in test [6].

For the molecule `CC(C)OC(=O)C(C)Br` (configuration not stated), the growth inhibition in test [1] was -0.1%; in test [2] it was -3.05%; in test [3] it was -8.35%; in test [4], 3%; in test [5], 3.1%; in test [6], 1.15%.

Turning to `CC(=O)OC1CCC2(C)C3CCC4(C)C(Oc5ccccc5)CCC4C3CC(Br)C2(O)C1` (configuration not stated), the growth inhibition was -48% in test [1]; -29.9% in test [2]; -35.9% in test [3]; 2.75% in test [4]; -31.6% in test [5]; -43% in test [6].

With `NC(P(=O)(O)O)P(=O)(O)O`, the growth inhibition in test [1] was 4.15%; in test [2], -1.2%; in test [3] it was 16.7%; in test [4] it was 15.3%; in test [5], 18.4%; in test [6] it was 7.1%.

As for `NC(=O)CCCc1ccc([As]=O)cc1` (configuration not stated), the growth inhibition was -8.7% in test [1]; -11.9% in test [2]; -8.85% in test [3]; -27.1% in test [4]; -0.25% in test [5]; 9.75% in test [6].

Regarding `C/C(=C\C(C)C)C1(C)C(=O)NC(=O)NC1=O`, the growth inhibition is 8.85% in test [1]; 11.4% in test [2]; -6.3% in test [3]; 4.95% in test [4]; 4.4% in test [5]; -19.3% in test [6].

With `O=C(CN1CCOCC1)c1ccccc1`, the growth inhibition is -1.55% and -6.6% in test [1]; -4.1% and -13.4% in test [2]; -2.65% and -9.4% in test [3]; 3.55% and -42% in test [4]; -3.85% and -14.3% in test [5]; -1.85% and -22.9% in test [6].

For the molecule `[Cr+3].[NH-]CC[NH-].[NH-]CC[NH-].[NH-]CC[NH-].[O-][Cl+3]([O-])([O-])O`, the growth inhibition in test [1] is 19.2%; in test [2], 1.2%; in test [3], 1.05%; in test [4] it was -5.15%; in test [5], 1%; in test [6], -1.8%.
